Here are results for 62 compounds from the antibiotic and cytotoxicity screens of Wong et al. (2023).

The campaign covered roughly 39,000 compounds. About 3,300 (8.5%) were called active. Many of the other results were omitted from the sample, so actives are more common in it than they were.

The subject of this test is HepG2. As to the kind of experiment: cytotoxicity call (relative viability < 0.9). To be noted: 10 µM.
Turning to `COc1ccc(S(=O)(=O)N(C)C[C@@H]2Oc3ccc(NC(=O)Cc4ccccc4)cc3CC(=O)N([C@H](C)CO)C[C@@H]2C)cc1`, the cytotoxicity call is “active”. With `Cc1ccc2c(Cl)cc(Cl)c(O)c2n1`, the cytotoxicity call was “inactive”.

With `CC(C)NC(=O)N(C)C[C@H]1Oc2ccc(NC(=O)c3ccncc3)cc2CC(=O)N([C@H](C)CO)C[C@@H]1C`, the cytotoxicity call was “inactive”.

Take `Cc1noc(C)c1S(=O)(=O)N(C)C[C@H]1Oc2ccc(NS(=O)(=O)c3ccc(Cl)cc3)cc2CC(=O)N([C@@H](C)CO)C[C@@H]1C`: the cytotoxicity call was “inactive”. As to `C[C@H]1CN([C@@H](C)CO)S(=O)(=O)c2ccc(C#Cc3cccnc3)cc2O[C@H]1CN(C)C(=O)Nc1ccc2c(c1)OCO2`, the cytotoxicity call was “inactive”.

Take `COc1ccc(C#Cc2ccc3c(c2)O[C@H](CN(C)S(=O)(=O)c2ccccc2F)[C@@H](C)CN([C@@H](C)CO)S3(=O)=O)cc1`: the cytotoxicity call was “inactive”.

As to `Cc1ccc(S(=O)(=O)Nc2ccc3c(c2)C(=O)N([C@@H](C)CO)C[C@@H](C)[C@@H](CN(C)S(=O)(=O)c2ccc(Cl)cc2)OCCCC[C@@H](C)O3)cc1`, the cytotoxicity call is “inactive”. `COc1ccc(S(=O)(=O)N(C)C[C@H]2OCCCC[C@@H](C)Oc3ccc(NS(=O)(=O)c4ccc(Cl)cc4)cc3C(=O)N([C@H](C)CO)C[C@H]2C)cc1`: the cytotoxicity call was “active”. Take `C[C@H]1CN([C@@H](C)CO)C(=O)Cc2cc(NC(=O)NC3CCCCC3)ccc2O[C@H]1CN(C)C(=O)Nc1cccc2ccccc12`: the cytotoxicity call was “active”.

As to `C[C@@H]1CN([C@@H](C)CO)C(=O)c2cc(NC(=O)Nc3ccc(C(F)(F)F)cc3)ccc2O[C@@H](C)CCCCO[C@H]1CN(C)Cc1ccc(Cl)c(Cl)c1`, the cytotoxicity call was “inactive”. As for `COc1cccc(C#Cc2cnc3c(c2)C(=O)N([C@H](C)CO)C[C@H](C)[C@H](CN(C)C(=O)C2CCOCC2)O3)c1`, the cytotoxicity call is “inactive”. Under `CO[C@H]1CN(C)C(=O)c2cc(NC(=O)CC(F)(F)F)ccc2OC[C@@H](C)N(S(=O)(=O)c2cn(C)cn2)C[C@H]1C` stands “inactive”. Under `C[C@@H]1CN([C@H](C)CO)C(=O)c2cccc(NC(=O)Nc3ccccc3)c2O[C@@H]1CN(C)CC1CCCCC1` stands “inactive”; under `C[C@@H]1CN([C@H](C)CO)C(=O)Cc2cc(NC(=O)Cc3cn(C)c4ccccc34)ccc2O[C@@H]1CN(C)Cc1ccc(C(F)(F)F)cc1`, “active”; under `CC(=O)N(C)C[C@H]1Oc2ncc(C#C[C@@H](C)O)cc2C(=O)N([C@H](C)CO)C[C@H]1C`, “inactive”. Under `CCO[C@@H]1OC(C(=O)N2CCCCCCC2)=C[C@H](c2coc3ccccc3c2=O)[C@H]1CCCOC(=O)NCCCCCC(=O)NO` stands “inactive”; under `Cc1ccc(S(=O)(=O)Nc2ccc3c(c2)C(=O)N([C@H](C)CO)C[C@H](C)[C@@H](CN(C)CC2CCCCC2)OCCCC[C@@H](C)O3)cc1`, “inactive”; under `C[C@H]1CN([C@@H](C)CO)C(=O)c2cc(NC(=O)Cc3ccccc3)ccc2O[C@H]1CN(C)S(=O)(=O)c1cccs1`, “inactive”. For the compound `Cc1noc(C)c1NC(=O)Nc1ccc2c(c1)C(=O)N([C@H](C)CO)C[C@@H](C)[C@H](CN(C)C(=O)Nc1ccc(C(F)(F)F)cc1)OCCCC[C@H](C)O2`, the cytotoxicity call was “inactive”. As to `C[C@@H]1CN([C@H](C)CO)C(=O)c2cc(NC(=O)Nc3ccc4c(c3)OCO4)ccc2O[C@@H](C)CCCCO[C@@H]1CN(C)CC1CCCCC1`, the cytotoxicity call was “inactive”. Take `O=C(NCO)c1ccc([N+](=O)[O-])cc1`: the cytotoxicity call was “inactive”. Under `Cc1noc(C)c1NC(=O)Nc1cccc2c1O[C@H](CN(C)C(=O)NC(C)C)[C@@H](C)CN([C@@H](C)CO)C2=O` stands “inactive”; under `C[C@H]1CCCCO[C@H](CN(C)C(=O)c2ccccc2)[C@@H](C)CN([C@@H](C)CO)C(=O)c2cc(NS(=O)(=O)c3ccc(Cl)cc3)ccc2O1`, “inactive”. Take `C[C@H](CO)N1C[C@H](C)[C@H](CN(C)S(=O)(=O)c2ccccc2)OCCCC[C@H](C)Oc2ccc(NC(=O)Nc3cccc4ccccc34)cc2C1=O`: the cytotoxicity call is “inactive”. Turning to `C[C@@H]1CN([C@@H](C)CO)C(=O)c2cc(NS(=O)(=O)c3ccc(Cl)cc3)ccc2O[C@@H]1CN(C)Cc1ccc(-c2ccccc2)cc1`, the cytotoxicity call is “active”. For the compound `Cc1noc(C)c1S(=O)(=O)N(C)C[C@H]1OCCCC[C@@H](C)Oc2ccc(NC(=O)Nc3ccc(C(F)(F)F)cc3)cc2C(=O)N([C@@H](C)CO)C[C@@H]1C`, the cytotoxicity call was “inactive”.

Take `CC(C)NC(=O)N(C)C[C@@H]1Oc2c(NC(=O)C3CCCCC3)cccc2C(=O)N([C@@H](C)CO)C[C@@H]1C`: the cytotoxicity call is “active”. Regarding `OCc1c[nH]c2ccccc12`, the cytotoxicity call is “active”. As to `C[C@H]1CN([C@@H](C)CO)C(=O)c2cc(NS(=O)(=O)c3ccc(Cl)cc3)ccc2O[C@@H]1CN(C)C(=O)Nc1ccc(C(F)(F)F)cc1`, the cytotoxicity call is “inactive”. For `CO[C@H]1CN(C)C(=O)c2cc(NC(=O)C3CC3)ccc2OC[C@@H](C)N(C(=O)CN2CCOCC2)C[C@@H]1C`, the cytotoxicity call is “inactive”. Take `CC(C)NC(=O)N(C)C[C@@H]1Oc2ccc(NC(=O)Nc3ccc4c(c3)OCO4)cc2CC(=O)N([C@H](C)CO)C[C@H]1C`: the cytotoxicity call is “inactive”. `CNC(=O)C[C@H]1CC[C@H]2[C@@H](COC[C@@H](O)CN2C(=O)Nc2ccc3c(c2)OCO3)O1`: the cytotoxicity call was “inactive”. On to `CC(C)NC(=O)Nc1ccc2c(c1)CC(=O)N([C@H](C)CO)C[C@@H](C)[C@H](CN(C)S(=O)(=O)c1cn(C)cn1)O2`, for which the cytotoxicity call is “inactive”.

As to `C[C@@H]1CN([C@H](C)CO)C(=O)c2c(c3ccccc3n2C)-c2ccccc2CO[C@@H]1CN(C)Cc1ccc(O)cc1`, the cytotoxicity call was “inactive”. On to `C[C@@H]1CN([C@H](C)CO)C(=O)Cc2cc(NC(=O)Nc3ccccc3)ccc2O[C@@H]1CN(C)Cc1ccc(C(=O)Nc2ccccc2N)cc1`, for which the cytotoxicity call was “active”. `CCCN1C[C@H](C)[C@@H](OC)CN(C)C(=O)c2cc(NS(=O)(=O)c3cn(C)cn3)ccc2OC[C@H]1C`: the cytotoxicity call is “inactive”. Under `NC(=O)c1cn([C@@H]2O[C@H](CO)[C@@H](O)[C@H]2O)c2ncnc(N)c2c1=O` stands “inactive”; under `C=CCC[C@H](Cc1ccc(F)cc1)C(=O)OC[C@H](Cc1c[nH]c2ccccc12)NC(=O)[C@@H](CC=C)CC(=O)N(CCO)Cc1ccccc1`, “active”; under `COc1ccccc1CNC(=O)C[C@H]1C[C@@H]2c3cc(NC(=O)C4CCOCC4)ccc3O[C@@H]2[C@@H](CO)O1`, “inactive”. Regarding `C[C@H]1CCCCO[C@H](CN(C)Cc2ccc(C(=O)Nc3ccccc3N)cc2)[C@@H](C)CN([C@@H](C)CO)C(=O)c2cc(N(C)C)ccc2O1`, the cytotoxicity call is “inactive”.

For the compound `Cc1cc(C)c2c(c1)[C@@H](N(Cc1cc(C(F)(F)F)cc(C(F)(F)F)c1)c1nnn(C)n1)CCCN2C[C@H]1CC[C@H](C(=O)O)CC1`, the cytotoxicity call is “active”. Consider `C[C@@H]1CCCCO[C@H](CN(C)C(=O)Nc2ccc(C(F)(F)F)cc2)[C@H](C)CN([C@@H](C)CO)C(=O)c2cc(NC(=O)c3ccccc3)ccc2O1`, for which the cytotoxicity call is “inactive”. For the compound `COc1ccc(C(=O)NC(CO)(CO)CO)cc1OC`, the cytotoxicity call is “inactive”. For `C[C@H]1CCCCO[C@@H](CN(C)Cc2ccc3c(c2)OCO3)[C@@H](C)CN([C@@H](C)CO)C(=O)c2cc(NC(=O)Nc3ccccc3)ccc2O1`, the cytotoxicity call was “active”. As for `C[C@@H]1CN([C@@H](C)CO)C(=O)c2cc(NC(=O)Nc3cccc4ccccc34)ccc2O[C@H]1CN(C)Cc1ccncc1`, the cytotoxicity call is “inactive”. Take `C[C@H](NC(=O)N(C)C[C@H]1OCc2ccccc2-c2ccccc2C(=O)N([C@H](C)CO)C[C@@H]1C)c1ccccc1`: the cytotoxicity call was “inactive”. Consider `C[C@@H]1CN([C@@H](C)CO)C(=O)Cc2cc(NC(=O)Nc3cccc4ccccc34)ccc2O[C@@H]1CN(C)Cc1ccccc1`, for which the cytotoxicity call was “active”. Consider `C=CCC[C@@H](Cc1ccc(F)cc1)C(=O)O[C@@H](CNC(=O)[C@H](CC=C)CC(=O)N(CCO)Cc1ccccc1)c1ccccc1`, for which the cytotoxicity call was “active”. In the case of `COc1ccc(-c2c(O)c3c(OC)c4c(cc3oc2=O)OC(C)(C)C=C4)cc1`, the cytotoxicity call is “inactive”. Regarding `Cc1ccc(S(=O)(=O)Nc2cccc3c2O[C@H](CN(C)Cc2ccc(-c4ccccc4)cc2)[C@H](C)CN([C@H](C)CO)C3=O)cc1`, the cytotoxicity call is “active”. Regarding `C[C@@H]1CN([C@@H](C)CO)C(=O)Cc2cc(NC(=O)Cc3ccccc3)ccc2O[C@@H]1CN(C)Cc1ccc(Cl)c(Cl)c1`, the cytotoxicity call is “active”. Turning to `C[C@H]1CN([C@@H](C)CO)C(=O)c2cccc(NC(=O)C3CCCCC3)c2O[C@@H]1CN(C)Cc1ccc(C(F)(F)F)cc1`, the cytotoxicity call was “inactive”. In the case of `O=C(C[C@H]1C[C@H]2c3cc(NS(=O)(=O)c4ccc(F)cc4)ccc3O[C@H]2[C@H](CO)O1)NCc1ccc(Oc2ccccc2)cc1`, the cytotoxicity call was “active”. Take `C[C@@H]1O[C@@H](O)[C@H](O)[C@H](O)[C@H]1O`: the cytotoxicity call was “inactive”.

Consider `C[C@@H]1CCCCO[C@H](CN(C)C(=O)Nc2ccc(F)cc2)[C@H](C)CN([C@H](C)CO)C(=O)c2cc(NS(=O)(=O)c3ccc(Cl)cc3)ccc2O1`, for which the cytotoxicity call was “inactive”. For the compound `CNC[C@H]1OCCCC[C@@H](C)Oc2ccc(NC(=O)Nc3ccc(C(F)(F)F)cc3)cc2C(=O)N([C@H](C)CO)C[C@H]1C`, the cytotoxicity call was “inactive”. Turning to `Cc1ccc(S(=O)(=O)n2cc([C@@H]3CC(=O)N(C(=O)OCc4ccccc4)[C@@H]3C(=O)Nc3cccc4cccnc34)c3ccccc32)cc1`, the cytotoxicity call was “inactive”.

Consider `CC(=O)NCCOc1ccc(C(=O)O)cc1`, for which the cytotoxicity call is “inactive”. Take `C[C@@H]1CCCCO[C@@H](CN(C)S(=O)(=O)c2ccc(F)cc2)[C@H](C)CN([C@@H](C)CO)C(=O)c2cc(NC(=O)Cc3ccccc3)ccc2O1`: the cytotoxicity call was “inactive”. Regarding `C[C@@H]1CCCCO[C@H](CN(C)S(=O)(=O)c2ccc(Cl)cc2)[C@@H](C)CN([C@H](C)CO)C(=O)c2cc(NS(=O)(=O)c3ccccc3)ccc2O1`, the cytotoxicity call was “inactive”. With `C[C@@H]1CN([C@H](C)CO)C(=O)Cc2cc(NC(=O)Nc3ccc4c(c3)OCO4)ccc2O[C@@H]1CN(C)Cc1ccc(C(F)(F)F)cc1`, the cytotoxicity call was “active”. For `C[C@H](CO)N1C[C@H](C)[C@H](CN(C)Cc2ccc(C(F)(F)F)cc2)Oc2c(NC(=O)Nc3ccc4c(c3)OCO4)cccc2C1=O`, the cytotoxicity call is “inactive”.
